Drawing on PubChem BioAssay (EPA / NIEHS), this text covers outcome and AC50 for 36 molecules.

Values joined by “and” are separate entries in the source; they are usually repeats but may differ in a detail not shown here. Equal values may be shown once. Active and inactive are the calls of the source. How the source made its calls: active means hit-call score of the fitted dose curve at least 0.9, where 1 is the maximum; inactive means score below 0.9.

This experiment can be described thus: BSK_3C_Proliferation: Cell Proliferation Assessment in the BioMAP Diversity Plus: 3C Assay (AID 2283006).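 On AC50: potency may reflect either rise or fall in cell number versus DMSO.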 Particulars: primary human endothelial cells (HUVEC). The protocol: BSK_3C is a cell-based, multiplexed-readout assay that uses umbilical vein endothelium, a human vascular primary cell, with measurements taken at 24 hours after chemical dosing in a 96-well plate.BSK_3C_Proliferation is an assay component measured in the BSK_3C assay. It measures 0.1% sulforhodamine related to cell proliferation using Sulforhodamine staining technology.Data from the assay component BSK_3C_Proliferation was analyzed into 1 assay endpoint. This assay endpoint, BSK_3C_Proliferation, was analyzed with bidirectional fitting relative to DMSO as the negative control and baseline of activity. Using a type of viability reporter, measures of total protein for gain or loss-of-signal activity can be used to understand the viability at the cellular-level. Furthermore, this assay endpoint can be referred to as a secondary readout, because this assay has produced multiple assay endpoints where this one serves a viability function. To generalize the intended target to other relatable targets, this assay endpoint is annotated to the cell cycle intended target family, where the subfamily is proliferation.
The levels of cell surface (or secreted, indicated by the prefix "s") biomarker endpoints were measured by ELISA. Overt cytotoxicity to cells in confluent adherent cultures (all systems other than the BT system) was assessed by measuring total protein levels using sulforhodamine B (SRB) staining in parallel cultures at the time of biomarker measurements, indicated as SRB endpoints. For proliferation assays for adherent cell types, individual cell types are cultured at sub-confluence and relative cell numbers quantified by SRB staining at time points optimized for each system (48 h: 3C and CASM3C systems; 72 h: BT and HDF3CGF systems; 96 h: SAg system). SRB was performed by staining cells with 0.1% SRB after fixation with 10% TCA and reading wells at 560 nm.Viability and proliferation of PBMC (T cells) was quantified by Alamar Blue reduction for the SAg and BT systems. For PBMC viability (referred to as PBMC Cytotoxicity within the assay endpoint names), cells were plated (75,000/well in a 96-well plate) and then chemical samples added for 1 h before addition of activators, SEB and TSST-1 (20 ng/mL final concentration each). Cells were incubated for 90 h. Then, Alamar Blue (20 uL/well) (Invitrogen, Cat DAL1100) was added for 6 h, and the plates were read with a fluorescence microplate reader at 546/580 nm (excitation/emission). For PBMC proliferation, cells were plated and activated as above but incubated for only 16 h prior to addition of Alamar Blue. Plates were read after 6 h.
`C=C[Si](OC(C)=O)(OC(C)=O)OC(C)=O`: the result was inactive.

Turning to `O=c1c2ccccc2oc2ccccc12`, the outcome was inactive.

As to `CCCCC(CC)COCC1CO1` (stereo unspecified), the result was inactive.

As a reminder, the AC50 is the concentration giving half of the maximal activity seen. On to `c1ccc2c(c1)ccc1ncccc12`, for which the AC50 is 20 µM (active).

Regarding `CCCCC/C=C\C/C=C\CCCCCCCC(=O)OC`, the half-maximal activity concentration (AC50) is 27.1 µM (active).

Take `C=CCOc1c(Br)cc(Br)cc1Br`: the AC50 is 25.8 µM (active).

For `C=CCOCC(O)CCl` (stereo unspecified), the outcome was inactive.

Turning to `O=C1CCCN1CCO`, the result was inactive.

For the molecule `CCCCNc1ccc(NCCCC)c2c1C(=O)c1ccccc1C2=O`, the outcome was inactive.

With `CCO[Si](CCCN=C=O)(OCC)OCC`, the result was inactive.

Consider `O=C(Nc1ccccc1SSc1ccccc1NC(=O)c1ccccc1)c1ccccc1`, for which the AC50 is 5.29 µM (active).

Turning to `C=CC(=O)OCC(Br)CBr` (stereo unspecified), the AC50 is 9.42 µM (active).

For `O=C(c1ccc(O)cc1)c1ccc(O)cc1O`, the AC50 was 20 µM (active) and 15 µM (active).

Regarding `CCCCC(CC)COC(=O)c1ccccc1O` (stereo unspecified), the AC50 was 17.3 µM (active).

Turning to `COc1ccc2nc(N)sc2c1`, the outcome was inactive.

As for `C#CC1(O)CC[C@H]2[C@@H]3CCC4=CCCC[C@@H]4[C@H]3CC[C@@]21C` (stereo partly specified), the AC50 was 11 µM (active).

Turning to `C/C=C\C/C=C/CCCCCCCCOC(C)=O`, the concentration at half-maximal activity (AC50) was 22.3 µM (active).

`COCc1c(C(C)C)nc(C(C)C)c(/C=C/[C@@H](O)C[C@@H](O)CC(=O)O)c1-c1ccc(F)cc1`: the AC50 is 0.039 µM (active).

As for `S=C(NC1CCCCC1)NC1CCCCC1`, the outcome was inactive.

With `c1ccc2c(c1)ccc1cc3c(ccc4ccccc43)cc12`, the result was inactive.

For the molecule `O=Nc1ccc(O)cc1`, the outcome was inactive.

Take `CC(C)(c1cc(Br)c(OCCO)c(Br)c1)c1cc(Br)c(OCCO)c(Br)c1`: the AC50 was 11.9 µM (active).

For `CC1OC1C1CCC2(C)OC2C1` (stereo unspecified), the result was inactive.

Regarding `CO[Si](OC)(OC)c1ccccc1`, the outcome was inactive.

For `CCCCCCCCCCCCCCCC[N+](C)(C)CC`, the AC50 is 0.636 µM (active).

Consider `CCCCCCCCc1ccc(Nc2ccc(CCCCCCCC)cc2)cc1`, for which the result was inactive.

Consider `CC(C)C(=O)C(C)C`, for which the result was inactive.

In the case of `CCO[Si](C)(OCC)OCC`, the outcome was inactive.

`Nc1ccc(N)c(Cl)c1`: the AC50 was 13.1 µM (active) and 16.2 µM (active).

With `N#[N+]c1ccc2c(S(=O)(=O)[O-])cccc2c1O`, the outcome was inactive.

Take `CN1C(=O)N(C)C(O)C1O` (stereo unspecified): the outcome was inactive.

Turning to `CCOc1nc(F)cc2nc(S(=O)(=O)Nc3c(Cl)cccc3C(=O)OC)nn12`, the outcome was inactive.

With `C=CC=CC=CCCCCC`, the outcome was inactive.

On to `CCOC(=O)c1ccccc1C(=C1C=C(Br)C(=O)C(Br)=C1)c1cc(Br)c(O)c(Br)c1`, for which the half-maximal activity concentration (AC50) is 20.1 µM (active) and 19.1 µM (active).

As to `c1ccc(-c2ccccn2)nc1`, the AC50 is 29 µM (active).

For `O=C(Cl)c1cc(C(=O)Cl)cc(C(=O)Cl)c1`, the AC50 is 6.87 µM (active).
